Experimental findings from PubChem BioAssay (NCI) are described below.

The nature of this assay: NCI Yeast Anticancer Drug Screen. Data for the rad18 strain (AID 177). The settings on record: S. cerevisiae rad18 mutant growth inhibition, hits give high values. On the procedure:
Growth inhibition of yeast strains with defined genetic alterations is measured as a screen for potential anti-cancer activity. Selected strains with alterations in DNA damage repair or cell cycle control were exposed to compounds and growth inhibition was measured relative to vehicle treated controls. The strain used in this assay is rad18

About 79,000 compounds went through this panel and 15% of them were active in at least one assay; those are over-represented in the sample as a whole. Unmarked numbers belong to inactive results. Calls of active or inactive are those of the source. No stated cut-off is given here; in the data, active means growth inhibition above about 70%; inactive means the rest.

With `COc1cc(O)c2c(c1O)C(=O)c1cc(C)ncc1C2=O`, the growth inhibition (at 1.2 µM) is 4%; the growth inhibition (at 3.7 µM) was 21%; the growth inhibition (at 11.0 µM) was 28%; the growth inhibition (at 33.0 µM) was 40%; the growth inhibition (at 100.0 µM) is 60%.

`Cc1cc(NCCCCCCCCNc2cc(C)nc3cc(N)ccc23)c2ccc(N)cc2n1`: the growth inhibition reads like this: (at 1.2 µM) -45%; (at 3.7 µM) -65%; (at 11.0 µM) 66%; (at 33.0 µM) 97% (active); (at 100.0 µM) 93% (active).

Take `Oc1[nH]c2ccccc2c1N=NC(=S)N1CCCCC1`: the growth inhibition is, setting by setting: (at 1.2 µM) 5%; (at 3.7 µM) 9%; (at 11.0 µM) 24%; (at 33.0 µM) 89% (active); (at 100.0 µM) 97% (active).

For the compound `S=c1sc2c(s1)SCCS2`, the growth inhibition is -4% (at 1.2 µM); -3% (at 3.7 µM); -2% (at 11.0 µM); -15% (at 33.0 µM); 6% (at 100.0 µM).

`CCOc1ccc(NC(=O)C2=C(C)NC(C)=C(C(=O)Nc3ccc(OCC)cc3)C2c2cccc([N+](=O)[O-])c2)cc1`: the growth inhibition (at 1.2 µM) is -4%; the growth inhibition (at 3.7 µM) was -3%; the growth inhibition (at 11.0 µM) was 3%; the growth inhibition (at 33.0 µM) was 45%; the growth inhibition (at 100.0 µM) is 83% (active).

For the compound `Cc1ccccc1N=C(NO)c1ccccc1`, the growth inhibition (at 1.2 µM) is 1%; the growth inhibition (at 3.7 µM) was 2%; the growth inhibition (at 11.0 µM) is 11%; the growth inhibition (at 33.0 µM) was 35%; the growth inhibition (at 100.0 µM) was 96% (active).

As to `CC(=O)OC1CC2C(C)(C)C(=O)C=C[C@]2(C)C2CCC3(C)C(=CCC3[C@H](CO)C[C@H](O)C(=O)C(C)(C)O)[C@]12C` (stereo not given in full), the growth inhibition is, setting by setting: (at 1.2 µM) -21%; (at 3.7 µM) -21%; (at 11.0 µM) -17%; (at 33.0 µM) 3%; (at 100.0 µM) 74% (active).

Regarding `C[C@]12CC[C@H](O)CC1=CC[C@@H]1C2CC[C@]2(C)C(=O)NC(=O)CC12` (stereo not given in full), the growth inhibition was -27% (at 1.2 µM); -29% (at 3.7 µM); -23% (at 11.0 µM); 77% (active) (at 33.0 µM); 92% (active) (at 100.0 µM).
